# Assay results reported in PubChem BioAssay AID1159580 (chemical genetic matrix, 2015).
# In all, about 5,500 compounds went through this assay and about 2,000 (36%) were called active. Another 18% or so got no clear call; they are omitted. This is one part of the list. Values without a mark were called inactive. Rule as the data show it: active = normalized growth mostly below about 0.91 (no sharp cut-off); inconclusive = no clear call, values can overlap the other calls; inactive = mostly above about 0.92.
# Assay: chemical genetic growth profiling, strain panel (AID 1159580);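 also: tested at 20 µM; growth read once vehicle control cultures reached saturation at 30 °C; 1 = growth at the plate median or of vehicle wells; lower values mean less growth of the strain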
# Conditions: growth OD
# [1] = S. cerevisiae deletion strains, locus YAL013W, strain DEP1, active compounds read low
# [2] = S. cerevisiae deletion strains, locus YBR229C, strain ROT2, active compounds read low
# [3] = S. cerevisiae deletion strains, locus YDL101C, strain DUN1, active compounds read low
# [4] = S. cerevisiae deletion strains, locus YDR150W, strain NUM1, active compounds read low
# [5] = S. cerevisiae deletion strains, locus YEL061C, strain CIN8, active compounds read low
# [6] = S. cerevisiae deletion strains, locus YHR030C, strain SLT2, active compounds read low
# [7] = S. cerevisiae deletion strains, locus YJR043C, strain POL32, active compounds read low
# [8] = S. cerevisiae deletion strains, locus YJR075W, strain HOC1, active compounds read low
# [9] = S. cerevisiae deletion strains, locus YLR039C, strain RIC1, active compounds read low
# [10] = S. cerevisiae deletion strains, locus YLR262C, strain YPT6, active compounds read low
# [11] = S. cerevisiae deletion strains, locus YMR263W, strain SAP30, active compounds read low
# [12] = S. cerevisiae deletion strains, locus YMR307W, strain GAS1, active compounds read low
# [13] = S. cerevisiae deletion strains, locus YNL322C, strain KRE1, active compounds read low
# [14] = S. cerevisiae deletion strains, locus YPL055C, strain LGE1, active compounds read low
smiles,measurement,setting,value
O=C(O)C1C(O)CCC2CN3CCc4c([nH]c5ccccc45)C3CC21 (stereo not drawn),normalized growth,[1],1.03
same,normalized growth,"S. cerevisiae deletion strains, locus YBR021W, strain FUR4, active compounds read low",0.972
same,normalized growth,[2],1
same,normalized growth,"S. cerevisiae deletion strains, locus YCL029C, strain bik1, active compounds read low",1.03
same,normalized growth,"S. cerevisiae deletion strains, locus YDL035C, strain GPR1, active compounds read low",1
same,normalized growth,"S. cerevisiae deletion strains, locus YDL074C, strain BRE1, active compounds read low",1.02
same,normalized growth,[3],1.02
same,normalized growth,"S. cerevisiae deletion strains, locus YDL185W, strain tfp1, active compounds read low",1.01
same,normalized growth,"S. cerevisiae deletion strains, locus YDL192W, strain arf1, active compounds read low",1
same,normalized growth,"S. cerevisiae deletion strains, locus YDR101C, strain arx1, active compounds read low",1.01
same,normalized growth,[4],1.01
same,normalized growth,"S. cerevisiae deletion strains, locus YDR162C, strain NBP2, active compounds read low",1.03
same,normalized growth,"S. cerevisiae deletion strains, locus YDR318W, strain mcm21, active compounds read low",1
same,normalized growth,"S. cerevisiae deletion strains, locus YDR388W, active compounds read low",1.01
same,normalized growth,"S. cerevisiae deletion strains, locus YDR502C, strain sam2, active compounds read low",1.02
same,normalized growth,[5],1.01
same,normalized growth,"S. cerevisiae deletion strains, locus YER110C, active compounds read low",1.02
same,normalized growth,"S. cerevisiae deletion strains, locus YER155C, strain BEM2, active compounds read low",1.02
same,normalized growth,"S. cerevisiae deletion strains, locus YER167W, strain BCK2, active compounds read low",1.02
same,normalized growth,"S. cerevisiae deletion strains, locus YGL078C, strain dbp3, active compounds read low",1.01
same,normalized growth,"S. cerevisiae deletion strains, locus YGL086W, strain mad1, active compounds read low",1.02
same,normalized growth,"S. cerevisiae deletion strains, locus YGL248W, strain PDE1, active compounds read low",1.01
same,normalized growth,"S. cerevisiae deletion strains, locus YGR135W, strain pre9, active compounds read low",0.996
same,normalized growth,"S. cerevisiae deletion strains, locus YGR252W, strain gcn5, active compounds read low",0.951
same,normalized growth,[6],1.01
same,normalized growth,"S. cerevisiae deletion strains, locus YHR079C, strain IRE1 (second series), active compounds read low",1.01
same,normalized growth,"S. cerevisiae deletion strains, locus YHR094C, strain hxt1, active compounds read low",1.02
same,normalized growth,"S. cerevisiae deletion strains, locus YHR129C, strain ARP1, active compounds read low",1.01
same,normalized growth,"S. cerevisiae deletion strains, locus YHR200W, strain rpn10, active compounds read low",1.02
same,normalized growth,"S. cerevisiae deletion strains, locus YIL066C, strain RNR3, active compounds read low",1.01
same,normalized growth,"S. cerevisiae deletion strains, locus YIL073C, strain SPO22, active compounds read low",0.988
same,normalized growth,"S. cerevisiae deletion strains, locus YIL125W, strain kgd1, active compounds read low",1.01
same,normalized growth,"S. cerevisiae deletion strains, locus YIR030C, strain dcg1, active compounds read low",1.01
same,normalized growth,"S. cerevisiae deletion strains, locus YJL095W, strain BCK1, active compounds read low",1.03
same,normalized growth,"S. cerevisiae deletion strains, locus YJL134W, strain LCB3, active compounds read low",1.02
same,normalized growth,"S. cerevisiae deletion strains, locus YJL168C, strain set2, active compounds read low",1.01
same,normalized growth,"S. cerevisiae deletion strains, locus YJL187C, strain SWE1 (second series), active compounds read low",1.01
same,normalized growth,[7],1.02
same,normalized growth,[8],1.04
same,normalized growth,"S. cerevisiae deletion strains, locus YKL009W, strain mrt4, active compounds read low",1.03
same,normalized growth,"S. cerevisiae deletion strains, locus YKL068W, active compounds read low",1.01
same,normalized growth,"S. cerevisiae deletion strains, locus YKL085W, strain MDH1 (second series), active compounds read low",0.998
same,normalized growth,"S. cerevisiae deletion strains, locus YKL085W, strain MDH1, active compounds read low",0.998
same,normalized growth,"S. cerevisiae deletion strains, locus YKR001C, strain vps1, active compounds read low",1.01
same,normalized growth,[9],1.06
same,normalized growth,"S. cerevisiae deletion strains, locus YLR058C, strain SHM2, active compounds read low",1.01
same,normalized growth,"S. cerevisiae deletion strains, locus YLR102C, strain apc9, active compounds read low",1.02
same,normalized growth,[10],1.06
same,normalized growth,"S. cerevisiae deletion strains, locus YLR268W, strain sec22, active compounds read low",1.03
same,normalized growth,"S. cerevisiae deletion strains, locus YLR330W, strain CHS5, active compounds read low",1.01
same,normalized growth,"S. cerevisiae deletion strains, locus YLR342W, strain FKS1 (second series), active compounds read low",1.05
same,normalized growth,"S. cerevisiae deletion strains, locus YLR371W, strain rom2, active compounds read low",1.02
same,normalized growth,"S. cerevisiae deletion strains, locus YLR418C, strain cdc73, active compounds read low",0.986
same,normalized growth,"S. cerevisiae deletion strains, locus YML016C, strain PPZ1, active compounds read low",1.01
same,normalized growth,"S. cerevisiae deletion strains, locus YML032C, strain rad52, active compounds read low",1.01
same,normalized growth,"S. cerevisiae deletion strains, locus YML124C, strain tub3, active compounds read low",1.01
same,normalized growth,"S. cerevisiae deletion strains, locus YMR078C, strain ctf18, active compounds read low",1.01
same,normalized growth,"S. cerevisiae deletion strains, locus YMR223W, strain ubp8, active compounds read low",0.988
same,normalized growth,[11],1.03
same,normalized growth,[12],1.02
same,normalized growth,"S. cerevisiae deletion strains, locus YNL067W, strain RPL9B, active compounds read low",1.03
same,normalized growth,"S. cerevisiae deletion strains, locus YNL233W, strain BNI4, active compounds read low",1.02
same,normalized growth,"S. cerevisiae deletion strains, locus YNL250W, strain rad50, active compounds read low",1.02
same,normalized growth,"S. cerevisiae deletion strains, locus YNL271C, strain bni1, active compounds read low",1.01
same,normalized growth,"S. cerevisiae deletion strains, locus YNL298W, strain CLA4, active compounds read low",1.02
same,normalized growth,"S. cerevisiae deletion strains, locus YNL307C, strain MCK1, active compounds read low",1.02
same,normalized growth,[13],1.01
same,normalized growth,"S. cerevisiae deletion strains, locus YNR052C, strain pop2, active compounds read low",1
same,normalized growth,"S. cerevisiae deletion strains, locus YOL012C, strain htz1",1.58
same,normalized growth,"S. cerevisiae deletion strains, locus YOL147C, strain pex11, active compounds read low",1.02
same,normalized growth,"S. cerevisiae deletion strains, locus YOR061W, strain CKA2, active compounds read low",1.01
same,normalized growth,"S. cerevisiae deletion strains, locus YOR069W, strain VPS5, active compounds read low",1.01
same,normalized growth,"S. cerevisiae deletion strains, locus YOR136W, strain idh2, active compounds read low",1.02
same,normalized growth,"S. cerevisiae deletion strains, locus YOR144C, strain elg1, active compounds read low",1.01
same,normalized growth,"S. cerevisiae deletion strains, locus YOR184W, strain ser1, active compounds read low",1.03
same,normalized growth,"S. cerevisiae deletion strains, locus YOR316C, strain cot1, active compounds read low",1.02
same,normalized growth,[14],1.03
same,normalized growth,"S. cerevisiae deletion strains, locus YPR119W, strain clb2, active compounds read low",1.01
same,normalized growth,"S. cerevisiae deletion strains, locus YPR141C, strain kar3, active compounds read low",1.01
same,normalized growth,"S. cerevisiae deletion strains, locus YPR163C, strain tif3, active compounds read low",1.01
same,normalized growth,"S. cerevisiae deletion strains, locus YPR167C, strain met16, active compounds read low",0.999
same,normalized growth,"S. cerevisiae deletion strains, strain wtn01, active compounds read low",1.02
O=C(O)CSCC(=O)N1CCc2c([nH]c3ccccc23)C1C(F)(F)F (stereo not drawn),normalized growth,[1],1.01
same,normalized growth,[2],1.01
same,normalized growth,"S. cerevisiae deletion strains, locus YCL061C, strain MRC1, active compounds read low",1.04
same,normalized growth,[3],1.01
same,normalized growth,"S. cerevisiae deletion strains, locus YDL134C, strain PPH21, active compounds read low",1
same,normalized growth,[4],0.936
same,normalized growth,[5],0.997
same,normalized growth,"S. cerevisiae deletion strains, locus YGR078C, strain PAC10, active compounds read low",1.05
same,normalized growth,[6],1.16
same,normalized growth,"S. cerevisiae deletion strains, locus YHR087W, strain rtc3, active compounds read low",1
same,normalized growth,[7],1.02
same,normalized growth,[8],1.03
same,normalized growth,"S. cerevisiae deletion strains, locus YKL190W, strain CNB1, active compounds read low",1
same,normalized growth,[9],1.04
same,normalized growth,"S. cerevisiae deletion strains, locus YLR058C, strain SHM2 (second series), active compounds read low",1.02
same,normalized growth,"S. cerevisiae deletion strains, locus YLR085C, strain ARP6, active compounds read low",1.09
same,normalized growth,[10],1.01
same,normalized growth,"S. cerevisiae deletion strains, locus YML094W, strain GIM5, active compounds read low",1
same,normalized growth,"S. cerevisiae deletion strains, locus YMR219W, strain ESC1, active compounds read low",1.02
same,normalized growth,[11],1.02
same,normalized growth,[12],1.1
same,normalized growth,"S. cerevisiae deletion strains, locus YNL128W, strain TEP1, active compounds read low",0.987
same,normalized growth,"S. cerevisiae deletion strains, locus YNL153C, strain GIM3, active compounds read low",1.01
same,normalized growth,"S. cerevisiae deletion strains, locus YNL298W, strain CLA4 (second series), active compounds read low",1.05
same,normalized growth,[13],1.02
same,normalized growth,"S. cerevisiae deletion strains, locus YNR030W, strain Alg12, active compounds read low",1.02
same,normalized growth,"S. cerevisiae deletion strains, locus YOL006C, strain TOP1, active compounds read low",1.11
same,normalized growth,[14],0.991
same,normalized growth,"S. cerevisiae deletion strains, locus YPL241C, strain CIN2, active compounds read low",1.22 [resistant] (active)
same,normalized growth,"S. cerevisiae deletion strains, locus YPR135W, strain CTF4, active compounds read low",1.06
same,normalized growth,"S. cerevisiae strains, strain wild type, active compounds read low",0.993
